# Reference: PubChem BioAssay (EPA / NIEHS)
# Several values for one entry are separate records, joined by “and”; a condition that tells them apart may be missing. Identical values can stand only once. Records with an inconclusive call do not appear. The source holds several records for some structures; these can differ, active in one and inactive in another. Activity calls are given as the source filed them. How the source made its calls, unless noted: active means hit-call score of the fitted dose curve at least 0.9, where 1 is the maximum; inactive means score below 0.9.
# Assays:
# [1] = biological target: Retinoic acid receptor RXR-alpha (Homo sapiens) (UniProt P19793); test: ATG_RXRa_TRANS: Attagene TRANS-FACTORIAL HepG2 Assay for human Retinoid X Receptor alpha (RXRa) (AID 2283012; active means hit-call score of the fitted dose curve at least 0.9, where 1 is the maximum)
# Retinoic acid receptor RXR-alpha (Homo sapiens), sequence (P19793 whole entry, looked up, the tested form may be a part): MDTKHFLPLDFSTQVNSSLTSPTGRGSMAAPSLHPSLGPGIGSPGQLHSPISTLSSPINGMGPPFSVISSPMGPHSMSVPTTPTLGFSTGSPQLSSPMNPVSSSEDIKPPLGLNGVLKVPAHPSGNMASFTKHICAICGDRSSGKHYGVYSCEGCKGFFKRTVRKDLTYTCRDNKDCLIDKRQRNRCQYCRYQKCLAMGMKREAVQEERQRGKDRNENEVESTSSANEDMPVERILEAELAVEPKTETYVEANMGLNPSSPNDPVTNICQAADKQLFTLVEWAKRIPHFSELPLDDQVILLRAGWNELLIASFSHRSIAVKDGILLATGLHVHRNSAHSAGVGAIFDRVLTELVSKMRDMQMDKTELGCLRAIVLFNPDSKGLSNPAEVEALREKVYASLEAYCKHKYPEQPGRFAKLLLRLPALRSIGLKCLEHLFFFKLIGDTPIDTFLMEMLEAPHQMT
# Procedure, shortened: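 Transient transfection of human HepG2 with multiple GAL4-UAS reporter constructs; 24 h compound exposure; total RNA isolated, reverse-transcribed, PCR-amplified, 6-FAM labelled, HpaI-cut, resolved by capillary electrophoresis. Positive-direction fit versus DMSO.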
# [2] = biological target: human Retinoid X Receptor beta (RXRb), RXRB (gene 6257) (UniProt P28702); test: ATG_RXRb_TRANS: Attagene TRANS-FACTORIAL HepG2 Assay for human Retinoid X Receptor beta (RXRb) (AID 2283013; active means hit-call score of the fitted dose curve at least 0.9, where 1 is the maximum)
# human Retinoid X Receptor beta (RXRb), RXRB (gene 6257), sequence (P28702 whole entry, looked up, the tested form may be a part): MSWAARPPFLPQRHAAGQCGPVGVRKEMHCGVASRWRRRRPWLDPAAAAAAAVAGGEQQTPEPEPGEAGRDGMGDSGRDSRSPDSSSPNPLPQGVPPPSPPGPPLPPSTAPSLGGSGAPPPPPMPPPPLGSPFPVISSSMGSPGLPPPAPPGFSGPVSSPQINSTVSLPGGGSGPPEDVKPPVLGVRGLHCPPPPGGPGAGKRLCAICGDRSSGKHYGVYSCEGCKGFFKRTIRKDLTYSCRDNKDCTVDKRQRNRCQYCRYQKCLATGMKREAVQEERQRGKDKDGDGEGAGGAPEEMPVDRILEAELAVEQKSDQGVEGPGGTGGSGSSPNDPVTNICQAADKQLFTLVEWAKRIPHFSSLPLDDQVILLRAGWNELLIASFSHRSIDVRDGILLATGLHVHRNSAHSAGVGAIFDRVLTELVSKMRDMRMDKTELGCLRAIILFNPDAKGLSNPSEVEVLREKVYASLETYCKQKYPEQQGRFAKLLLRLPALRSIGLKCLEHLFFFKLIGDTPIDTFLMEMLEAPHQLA
# Procedure, shortened: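 Transfect HepG2 with GAL4-UAS multi-reporter constructs (chimeric NR-Gal4, TRANS format); dose compound 24 h; isolate RNA, RT-PCR, FAM primer extension, HpaI digest; quantify by capillary electrophoresis; positive direction vs DMSO.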
# [3] = read-out: E-selectin (Homo sapiens) (UniProt P16581); test: BSK_3C_Eselectin: BioMAP Diversity Plus: 3C Assay for Eselectin Biomarker Activity (AID 2283015); conditions: primary human endothelial cells (HUVEC); actives raise or lower the signal;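 on outcome: cell surface E-selectin protein quantified by ELISA 24 h after dosing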
# Procedure, shortened: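 HUVEC, 3C stimulation; compound exposure 24 h; E-selectin by ELISA; gain- or loss-of-signal fitted bidirectionally vs DMSO baseline.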
# [4] = read-out: Interleukin-1 alpha (IL1a), IL1A (gene 3552); test: BSK_BE3C_IL1a: BioMAP Diversity Plus: BE3C Assay for Interleukin-1 alpha (IL1a) Biomarker Activity (AID 2283016); conditions: primary human bronchial epithelial cells; actives raise or lower the signal
# Procedure, shortened: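 BE3C primary human bronchial epithelium; cpd 24 h; IL-1a by ELISA; bidirectional fit vs DMSO; parallel SRB (0.1% SRB, 10% TCA fix, 560 nm) for cytotoxicity.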
# [5] = read-out: Monocyte Chemoattractant Protein-1 (MCP1), CCL2 (gene 6347); test: BSK_4H_MCP1: BioMAP Diversity Plus: 4H Assay for Monocyte Chemoattractant Protein-1 (MCP1) Biomarker Activity (AID 2283018); conditions: primary human endothelial cells (HUVEC); actives raise or lower the signal
# Procedure, shortened: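 ELISA read-out of MCP-1 from human vascular endothelial primary cells taken at 24 hours after compound exposure. Activity was fitted in both directions relative to DMSO, which served as negative control.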
# [6] = read-out: Human Leukocyte Antigen - DR isotype (HLADR), HLA-DRA (gene 3122); test: BSK_3C_HLADR: BioMAP Diversity Plus: 3C Assay for Human Leukocyte Antigen - DR isotype (HLADR) Biomarker Activity (AID 2283019); conditions: primary human endothelial cells (HUVEC); actives raise or lower the signal;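 on outcome: ELISA of cell-surface HLA-DR on HUVEC 24 h after dosing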
# Procedure, shortened: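 HUVEC, 3C stimulation, 24 h post-dose; HLA-DR by ELISA; bidirectional curve fit vs DMSO baseline; gain or loss of signal scored.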
# [7] = read-out: Interleukin-8 (IL8), CXCL8 (gene 3576); test: BSK_3C_IL8: BioMAP Diversity Plus: 3C Assay for Interleukin-8 (IL8) Biomarker Activity (AID 2283020); conditions: primary human endothelial cells (HUVEC); actives raise or lower the signal
# Procedure, shortened: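 ELISA read-out of IL-8 from human umbilical vein endothelium, measured 24 h after chemical dosing. Activity is expressed relative to DMSO negative control, with both increases and decreases fitted.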
# [8] = read-out: Monocyte Chemoattractant Protein-1 (MCP1), CCL2 (gene 6347); test: BSK_3C_MCP1: BioMAP Diversity Plus: 3C Assay for Monocyte Chemoattractant Protein-1 (MCP1) Biomarker Activity (AID 2283017); conditions: primary human endothelial cells (HUVEC); actives raise or lower the signal
# Procedure, shortened: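 HUVEC, 3C system; 24 h chemical exposure; MCP-1 by ELISA; bidirectional curve fit vs DMSO baseline.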
# [9] = read-out: Monokine induced gamma interferon (MIG), CXCL9 (gene 4283); test: BSK_3C_MIG: BioMAP Diversity Plus: 3C Assay for Monokine induced gamma interferon (MIG) Biomarker Activity (AID 2283021); conditions: primary human endothelial cells (HUVEC); actives raise or lower the signal;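 on AC50: MIG protein level measured by immunoassay in the treated endothelial cultures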
# Procedure, shortened: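 Read-out is ELISA detection of MIG on human umbilical vein endothelial cells, taken 24 h after dosing. Gain or loss of signal was scored relative to DMSO controls using bidirectional curve fitting.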
# [10] = biological target: human Thyroid Receptor alpha (THRa1), THRA (gene 7067) (UniProt P10827); test: ATG_THRa1_TRANS: Attagene TRANS-FACTORIAL HepG2 Assay for human Thyroid Receptor alpha (THRa1) (AID 2283014; active means hit-call score of the fitted dose curve at least 0.9, where 1 is the maximum)
# human Thyroid Receptor alpha (THRa1), THRA (gene 7067), sequence (P10827 whole entry, looked up, the tested form may be a part): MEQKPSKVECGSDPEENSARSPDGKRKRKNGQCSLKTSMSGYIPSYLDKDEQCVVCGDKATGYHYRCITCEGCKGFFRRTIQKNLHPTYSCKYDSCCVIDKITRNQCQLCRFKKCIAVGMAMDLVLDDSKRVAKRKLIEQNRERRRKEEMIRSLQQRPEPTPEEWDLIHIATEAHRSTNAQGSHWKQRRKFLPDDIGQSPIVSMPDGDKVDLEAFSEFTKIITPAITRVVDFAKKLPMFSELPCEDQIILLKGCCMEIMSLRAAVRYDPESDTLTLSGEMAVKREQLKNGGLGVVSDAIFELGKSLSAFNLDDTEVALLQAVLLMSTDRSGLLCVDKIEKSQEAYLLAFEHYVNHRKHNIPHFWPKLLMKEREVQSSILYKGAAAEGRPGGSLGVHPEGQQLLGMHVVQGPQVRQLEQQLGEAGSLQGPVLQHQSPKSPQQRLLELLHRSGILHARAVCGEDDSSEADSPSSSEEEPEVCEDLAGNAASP
# Procedure, shortened: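 Transient HepG2 transfection, NR-Gal4 chimera driving GAL4-UAS reporters; 24 h compound exposure; total RNA, oligo(dT) RT, PCR, fluorescent primer extension, capillary electrophoresis. Upward direction vs DMSO control.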
# E-selectin (Homo sapiens), sequence (P16581 whole entry, looked up): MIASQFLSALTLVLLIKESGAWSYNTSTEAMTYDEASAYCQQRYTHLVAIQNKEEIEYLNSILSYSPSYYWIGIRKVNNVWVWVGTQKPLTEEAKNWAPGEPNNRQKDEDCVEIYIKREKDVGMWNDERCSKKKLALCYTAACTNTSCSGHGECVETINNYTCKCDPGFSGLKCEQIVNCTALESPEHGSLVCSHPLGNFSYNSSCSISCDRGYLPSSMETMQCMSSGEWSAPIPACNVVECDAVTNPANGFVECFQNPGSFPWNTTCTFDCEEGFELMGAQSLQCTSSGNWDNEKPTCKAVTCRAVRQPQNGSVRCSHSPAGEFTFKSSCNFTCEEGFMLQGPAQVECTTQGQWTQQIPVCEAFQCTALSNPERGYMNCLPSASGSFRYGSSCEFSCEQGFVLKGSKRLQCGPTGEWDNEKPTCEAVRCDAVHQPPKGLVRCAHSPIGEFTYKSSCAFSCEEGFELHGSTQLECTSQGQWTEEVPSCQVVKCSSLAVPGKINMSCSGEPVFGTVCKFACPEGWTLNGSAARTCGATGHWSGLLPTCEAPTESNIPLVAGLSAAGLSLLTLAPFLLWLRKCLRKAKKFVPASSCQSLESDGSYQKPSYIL
compound,measurement,setting,value
CCN(CC)CCNc1ccc(CNC=O)c2sc3ccc(OC)cc3c(=O)c12,AC50,[1],1.85 µM (active)
same,AC50,[2],0.45 µM (active)
same,AC50,[3],27.3 µM (active)
same,AC50,[4],29.3 µM (active)
same,AC50,[5],20 µM (active)
same,AC50,[6],13.4 µM (active)
same,AC50,[7],16.4 µM (active)
N#C[C@@H]1CC(F)(F)CN1C(=O)CNC1CC2CCC(C1)N2c1ncccn1 (some centres not stated),outcome,[1],inactive
same,outcome,[2],inactive
same,outcome,[3],inactive
same,outcome,[4],inactive
same,AC50,[8],4.85 µM (active)
same,outcome,[5],inactive
same,AC50,[6],2.58 µM (active)
same,AC50,[7],7.55 µM (active)
same,outcome,[9],inactive
ClC1=C(Cl)C(Cl)(Cl)C(Cl)=C1Cl,outcome,[1],inactive
same,AC50,[2],17.5 µM (active)
same,outcome,[2],inactive
same,outcome,[10],inactive
same,AC50,[3],7.17 µM (active)
same,AC50,[4],8.21 µM (active)
same,AC50,[8],7.92 µM (active)
same,AC50,[5],7.06 µM (active)
same,AC50,[6],4.6 µM (active)
same,AC50,[7],9.46 µM (active)
same,AC50,[9],10.5 µM (active)
O=C(O)Cc1cc(I)c(Oc2cc(I)c(O)c(I)c2)c(I)c1,AC50,[1],10.3 µM (active)
same,outcome,[1],inactive
same,AC50,[2],2.55 µM (active) and 17.6 µM (active)
same,outcome,[3],inactive
same,AC50,[4],8.95 µM (active)
same,AC50,[5],19.9 µM (active)
same,AC50,[6],26.2 µM (active)
same,AC50,[7],22.4 µM (active)
same,outcome,[9],inactive
NCC(F)(F)C(F)(F)C(F)(F)C(F)(F)C(F)(F)C(F)(F)C(F)(F)F,outcome,[1],inactive
same,outcome,[2],inactive
same,outcome,[3],inactive
same,outcome,[4],inactive
same,outcome,[5],inactive
same,outcome,[6],inactive
same,outcome,[7],inactive
same,outcome,[9],inactive
C#C[C@]1(O)CC[C@H]2[C@@H]3CCC4=CC(=O)CC[C@@H]4[C@H]3CC[C@@]21C,outcome,[1],inactive
same,outcome,[2],inactive
same,outcome,[10],inactive
same,AC50,[3],11.5 µM (active)
same,outcome,[4],inactive
same,outcome,[5],inactive
same,AC50,[6],7.59 µM (active)
same,AC50,[7],5.01 µM (active)
same,outcome,[9],inactive
O=C(O)c1ccccc1C(c1ccc(O)cc1)c1ccc(O)cc1,outcome,[1],inactive
same,outcome,[2],inactive
same,outcome,[10],inactive
same,outcome,[3],inactive
same,outcome,[4],inactive
same,outcome,[8],inactive
same,outcome,[5],inactive
same,outcome,[6],inactive
same,outcome,[7],inactive
same,outcome,[9],inactive
CC(=O)CC(C)(C)O,outcome,[1],inactive
same,outcome,[2],inactive
same,outcome,[3],inactive
same,outcome,[4],inactive
same,outcome,[8],inactive
same,outcome,[5],inactive
same,outcome,[6],inactive
same,outcome,[7],inactive
same,outcome,[9],inactive
OCCC(F)(F)C(F)(F)C(F)(F)C(F)(F)C(F)(F)C(F)(F)F,outcome,[1],inactive
same,outcome,[2],inactive
same,outcome,[3],inactive
same,outcome,[4],inactive
same,outcome,[5],inactive
same,AC50,[6],46.1 µM (active) and 42.1 µM (active)
same,outcome,[6],inactive
same,AC50,[7],45.7 µM (active)
same,outcome,[7],inactive
same,AC50,[9],44.8 µM (active) and 45.3 µM (active)
same,outcome,[9],inactive
CCCCCCCCC(=O)O,outcome,[1],inactive
same,AC50,[2],65.3 µM (active)
same,outcome,[2],inactive
same,outcome,[3],inactive
same,outcome,[4],inactive
same,outcome,[5],inactive
same,outcome,[6],inactive
same,outcome,[7],inactive
same,outcome,[9],inactive
CCC(C)(C)C1CCC(O)CC1 (configuration not stated),outcome,[1],inactive
same,AC50,[2],58.7 µM (active) [middle of 4 runs]
same,outcome,[3],inactive
same,outcome,[4],inactive
same,outcome,[5],inactive
same,outcome,[6],inactive
same,outcome,[7],inactive
same,outcome,[9],inactive
CCc1ccc(CCOc2ccc(CC3SC(=O)NC3=O)cc2)nc1 (configuration not stated),outcome,[1],inactive
same,outcome,[2],inactive
same,outcome,[3],inactive
same,outcome,[4],inactive
same,outcome,[8],inactive
same,outcome,[5],inactive
same,outcome,[6],inactive
same,outcome,[7],inactive
same,outcome,[9],inactive
c1ccc2cc3c(ccc4ccccc43)cc2c1,outcome,[1],inactive
same,outcome,[2],inactive
same,outcome,[3],inactive
same,outcome,[4],inactive
same,outcome,[5],inactive
same,outcome,[6],inactive
same,outcome,[7],inactive
same,outcome,[9],inactive
O=C(/C=C/c1ccc(O)cc1)CC(=O)/C=C/c1ccc(O)cc1,outcome,[1],inactive
same,outcome,[2],inactive
OCCC(F)(F)C(F)(F)C(F)(F)C(F)(F)C(F)(F)C(F)(F)C(F)(F)C(F)(F)F,outcome,[1],inactive
same,outcome,[2],inactive
same,AC50,[3],30 µM (active)
same,outcome,[3],inactive
same,AC50,[4],18.2 µM (active) and 18.6 µM (active)
same,outcome,[4],inactive
same,AC50,[5],43.6 µM (active)
same,outcome,[5],inactive
same,AC50,[6],20 µM (active) and 27.8 µM (active) and 30 µM (active)
same,AC50,[7],48.2 µM (active)
same,outcome,[7],inactive
same,AC50,[9],48.6 µM (active)
same,outcome,[9],inactive
